Data published in PubChem BioAssay (NCI).
Several values for one entry are separate records, joined by “and”; a condition that tells them apart may be missing. Identical values can stand only once. The panel holds about 79,000 compounds, 15% with a hit somewhere; the sample as a whole holds those more often. Values without a mark were called inactive. Activity calls are given as the source filed them. No stated cut-off is given here; in the data, active means growth inhibition above about 70%; inactive means the rest.

Columns and labels:
[1] = NCI Yeast Anticancer Drug Screen. Data for the rad50 strain (AID 155);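 further: 0% = growth of vehicle-only cultures of the same strain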; settings: S. cerevisiae rad50 strain growth inhibition, stronger effect = higher value
Procedure, shortened: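 Compounds were tested on a yeast strain with an engineered DNA damage repair alteration; the reported value is growth inhibition normalised to vehicle treatment.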

[2] = NCI Yeast Anticancer Drug Screen. Data for the mec2-1 strain (AID 157); settings: S. cerevisiae mec2-1 strain, stronger effect = higher value
Procedure, shortened: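 Yeast mec2-1 mutant treated with compound. Readout: growth inhibition vs vehicle controls.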

[3] = NCI Yeast Anticancer Drug Screen. Data for the sgs1 mgt1 strain (AID 161);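 further: 0% = growth of cultures given vehicle only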; settings: S. cerevisiae sgs1 mgt1 strain, stronger effect = higher value
Procedure, shortened: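 Read-out: growth inhibition vs vehicle controls. Cells: mutant yeast strain deficient in DNA damage repair.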

[4] = NCI Yeast Anticancer Drug Screen. Data for the cln2 rad14 strain (AID 165);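 further: 0% = growth equal to vehicle treated cultures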; settings: S. cerevisiae cln2 rad14 strain, stronger effect = higher value
Procedure, shortened: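 cln2 rad14 yeast strain; compound exposure; growth inhibition read vs vehicle controls.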

[5] = NCI Yeast Anticancer Drug Screen. Data for the bub3 strain (AID 167); settings: S. cerevisiae bub3 mutant strain, stronger effect = higher value
Procedure, shortened: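 Growth of a checkpoint-deficient yeast mutant is measured after compound exposure. Values represent inhibition relative to vehicle.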

[6] = NCI Yeast Anticancer Drug Screen. Data for the mlh1 rad18 strain (AID 175); settings: S. cerevisiae mlh1 rad18 strain growth inhibition, stronger effect = higher value
Procedure, shortened: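 Yeast w/ defined DNA-repair lesions; compound exposure; growth vs vehicle controls → % inhibition.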

[7] = at 5.0 µM (retest, dose inferred, filed as 0.5)
[8] = at 50.0 µM (retest, dose inferred, filed as 5.0)

| SMILES | growth inhibition [1, 7] | growth inhibition [1, 8] | growth inhibition ([1]; at 50.0 µM) | growth inhibition [2, 7] | growth inhibition [2, 8] | growth inhibition ([2]; at 50.0 µM) | growth inhibition [3, 7] | growth inhibition [3, 8] | growth inhibition ([3]; at 50.0 µM) | growth inhibition [4, 7] | growth inhibition [4, 8] | growth inhibition ([4]; at 50.0 µM) | growth inhibition [5, 7] | growth inhibition [5, 8] | growth inhibition ([5]; at 50.0 µM) | growth inhibition [6, 7] | growth inhibition [6, 8] | growth inhibition ([6]; at 50.0 µM) |
| --- | --- | --- | --- | --- | --- | --- | --- | --- | --- | --- | --- | --- | --- | --- | --- | --- | --- | --- |
| [Cl][Pt+2][Cl].[NH-]C(c1ccccc1)C([NH-])c1ccccc1 (configuration not stated) | -11% | 10% | -22.9% and 11% | 2% | -8% | -21.4% and 0.25% | -10% | 9% | 19% and 2.15% | -23% | -10% | 18.6% and 21.9% | -9% | 4% | -2.7% and -2.2% | -6% | 2% | -17.6% and 29.3% |
| O=CNc1ccccc1.[Hg] | 98% (active) | 98% (active) | 99.7% (active) | 99% (active) | 99% (active) | 99.6% (active) | 99% (active) | 98% (active) | 99.4% (active) | 99% (active) | 98% (active) | 99.3% (active) | 99% (active) | 98% (active) | 99.5% (active) | 98% (active) | 98% (active) | 99.4% (active) |
| CCC(C)c1cc([N+](=O)[O-])cc([N+](=O)[O-])c1O (configuration not stated) | -137% | 39% | 79% (active) | -31% | 24% | 66.2% | -50% | 60% | 86% (active) | -9% | 44% | 69.9% | -58% | 19% | 80.1% (active) | -123% | 40% | 85.5% (active) |
| CC[n+]1c(-c2ccccc2)c2cc(N)ccc2c2ccc(N)cc21 | 39% and 29% | 91% (active) and 92% (active) | 81.6% (active) and 83.3% (active) | 7% and -18% | 45% and 13% | 3.7% and 3.85% | -4% and -13% | 16% and 27% | 23.3% and 32.1% | 2% and -6% | 27% and 40% | 11.8% and 34.9% | -7% and -2% | 27% and 24% | 52.9% and 5.2% | -17% and -4% | 25% and 20% | 20.2% and 34.6% |
| CCOC(=O)NC(=S)[S][Sb]([S]C(=S)NC(=O)OCC)[S]c1nc2ccc(N=Nc3ccc(NS(=O)(=O)c4ccc(NC(=O)C(N5CC5)(N5CC5)N5CC5)cc4)cc3)cc2s1 | 70% (active) | 99% (active) | 99.2% (active) | 33% | 99% (active) | 99.6% (active) | 46% | 99% (active) | 99.5% (active) | 16% | 98% (active) | 99% (active) | 24% | 99% (active) | 99.3% (active) | 80% (active) | 99% (active) | 99.2% (active) |
| CCCCCCCCCCCC(=O)[O][Hg][c]1ccccc1 | 99% (active) | 99% (active) | 99.4% (active) | 100% (active) | 100% (active) | 99.7% (active) | 100% (active) | 99% (active) | 99.7% (active) | 99% (active) | 99% (active) | 99.4% (active) | 99% (active) | 99% (active) | 99.5% (active) | 99% (active) | 99% (active) | 99.7% (active) |
| CC(C)O.CC(C)O.OCCN(CCO)CCO.OCCN(CCO)CCO.[Ti+2] | 19% | 36% | 60% | 44% | 96% (active) | 31.6% | 11% | 20% | 52.9% | 34% | 70% (active) | 4.3% | 99% (active) | 99% (active) | 39.2% | 22% | 39% | 44.2% |
| c1cc[c]([Sn]([c]2ccccc2)([c]2ccccc2)[c]2ccccc2)cc1 | -2% | -3% | 60.2% | -3% | 1% | 53.4% | 0% | -2% | 86.5% (active) | -1% | -4% | -20.4% | 2% | 2% | 46% | 1% | -4% | 81.9% (active) |
| O=[N+]([O-])c1ccc(SC2CCCCCCC2Cl)c([N+](=O)[O-])c1 (configuration not stated) | 6% | 22% | 22.1% | 8% | 41% | 4.3% | 10% | 76% (active) | 30.1% | -1% | 29% | 14.8% | 15% | 85% (active) | 20.5% | 7% | 53% | 72.8% (active) |
